# Reference: PubChem BioAssay (NCI)
# This is part of a sample that, as a whole, favours compounds with a hit. Of some 83,000 tested, about 20% had one in any assay.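 Treatment: one concentration, 48 hours, 96-well format. Scoring: percent growth, with anything below 10 considered active.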 Unmarked numbers belong to inactive results. Active and inactive are the calls of the source.
# Test system: HL-60(TB) leukemia
# Test: NCI-60 one-dose screen, 48 h (100 = growth as untreated, 0 = no growth, -100 = all killed)
# Conditions: 10 µM unless noted
row,SMILES,growth
1,COc1cc(/C=C/C(=O)c2cccs2)ccc1OCc1ccc(Cl)nc1,72.6%
2,CC(=O)c1c(C)nc(SCC(=O)Nc2ccc(Cl)cc2)n1-c1ccc(Cl)cc1,86.6%
3,Cc1c(Cl)cccc1C(=O)Nc1nc2c(s1)CN(C(=O)Nc1cccc(C(F)(F)F)c1)CC2,6.4% (active)
